From PubChem BioAssay
Shown are actives, neighbours in structure and some others; about 18% of the full set was active somewhere.
TDP1 inh: blocks human tyrosyl-DNA phosphodiesterase 1 | Potency, µM (top dose mostly 130 µM), inactives show at the highest dose activity change, negative = inhibition, actives largely listed as inhibitors | recombinant TDP1, AlphaScreen DNA substrate cleavage | Q9NUW8 | hit rate 0.28% among 350,000; also: potency is read from the fitted curve at half-maximal effect; nearly all actives have a fitted effect of over 40% in size
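E. coli-derived human Tdp1, 1 nM final. Cpd preinc 15 min RT; substrate 15 nM final, 5 min RT; AS bead mix 10 ug/ml final, 10 min RT. Signal loss = tyrosine-FITC cleavage. No-enzyme wells = max signal.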
IL1B secr inh: inhibitors of inflammasome signaling (IL-1 beta secretion). THP-1 LPS/ATP IL-1B secretion, AlphaLISA, 16 h; hits give low values. activity change, % at 57.5 µM. hit rate 4.7% among 360,000; in the data active = activity change below about -50%; inconclusive = mostly about -30% to -49%
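Secreted IL-1B measured by AlphaLISA bead assay after 16 h compound exposure of THP-1 cells; compounds (final up to 57.5 uM) added 1 h before LPS (250 ng/mL) and ATP (1.25 mM) stimulation; lower signal means less secretion.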
CtBP-E1A blk: CtBP/E1A binding inhibition; hit rate 0.49% among 340,000; AlphaScreen GST-E1A/His-CtBP binding, 1536-well; hits give low values; AID 651724; activity change, % (concentration not given with the values); in the data active = activity change below about -65%; inconclusive = mostly about -30% to -63%
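Steps: dispense buffer (Tris pH 8.0, NaCl 300 mM, TCEP 1 mM, BSA, Tween 20); add 5X protein mix (GST-E1A, His-CtBP, 125 nM each); pin 23 nL compound; 2 h at 37 °C, dark; add 5X beads (50 ug/mL); 1 h; read.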
Six1-Eya2 inh: Six1/Eya2 interaction inhibition. Q15475+O00167. AlphaScreen GST-Six1/His-Eya2 binding, biochemical; hits give low values. activity change, % (no concentration beside the values). hit rate 0.56% among 360,000. AID 651725; in the data active = activity change below about -65%; inconclusive = mostly about -30% to -63%
Target sequence (O00167 whole entry, looked up): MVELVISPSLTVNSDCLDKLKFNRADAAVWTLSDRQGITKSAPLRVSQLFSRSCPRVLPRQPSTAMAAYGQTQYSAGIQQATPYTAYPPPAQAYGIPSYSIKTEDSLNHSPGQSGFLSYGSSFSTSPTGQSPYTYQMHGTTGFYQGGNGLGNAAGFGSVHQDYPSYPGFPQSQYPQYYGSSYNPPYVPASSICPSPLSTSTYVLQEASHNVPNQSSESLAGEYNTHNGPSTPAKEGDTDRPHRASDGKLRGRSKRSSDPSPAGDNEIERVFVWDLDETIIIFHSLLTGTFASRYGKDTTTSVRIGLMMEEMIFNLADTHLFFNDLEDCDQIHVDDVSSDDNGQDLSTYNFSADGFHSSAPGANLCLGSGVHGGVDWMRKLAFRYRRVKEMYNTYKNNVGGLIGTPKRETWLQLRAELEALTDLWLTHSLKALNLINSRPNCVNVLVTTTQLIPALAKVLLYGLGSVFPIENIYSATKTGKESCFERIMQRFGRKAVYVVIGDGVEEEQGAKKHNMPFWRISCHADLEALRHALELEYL
Target sequence (Q15475 whole entry, looked up): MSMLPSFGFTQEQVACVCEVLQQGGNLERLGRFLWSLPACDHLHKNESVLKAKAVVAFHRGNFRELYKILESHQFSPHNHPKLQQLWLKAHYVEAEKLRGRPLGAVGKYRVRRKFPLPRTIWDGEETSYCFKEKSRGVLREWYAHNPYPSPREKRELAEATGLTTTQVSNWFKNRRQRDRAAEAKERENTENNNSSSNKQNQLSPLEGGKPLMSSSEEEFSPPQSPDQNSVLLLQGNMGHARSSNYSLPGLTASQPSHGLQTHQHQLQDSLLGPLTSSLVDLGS
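AlphaScreen with GST-Six1 and His-Eya2 (5X mix: 250 nM and 500 nM), glutathione donor and nickel acceptor beads; buffer 50 mM Tris pH 8.0, 300 mM NaCl, 1 mM TCEP; 1 h at 37 C in the dark.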
TDP1 cell noCPT: qHTS for Inhibitors of human tyrosyl-DNA phosphodiesterase 1 (TDP1): qHTS in cells in absence of CPT | hit rate 15% among 420,000 | DT40 Tdp1-/- hTDP1 cells, no CPT, ATP luminescence, 48 h | Potency, µM (doses to about 46.2 µM), inactives show top-dose activity change, negative = growth inhibition, usual class: inhibitors; also: potency is read from the fitted curve at half-maximal effect; nearly all actives have a fitted effect of over 55% in size
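Seeded 400 DT40-hTDP1 cells/well (vehicle DMSO, no 20 nM CPT); pinned compounds; ≥48 hr at 37 °C; CellTiter-Glo luminescence as viability measure.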
DT40 TDP1 CPT: DT40-hTDP1 cell growth loss with CPT | chicken DT40 Tdp1-/-;hTDP1 cells + 20 nM CPT, ATP luminescence, 48 h | hit rate 12% among 420,000 | Potency, µM (doses to about 46.2 µM), inactives show top-dose activity change, negative = growth inhibition, usual class: inhibitors; also: potency is read from the fitted curve at half-maximal effect; nearly all actives have a fitted effect of over 55% in size
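Chicken DT40 Tdp1-/- cells stably complemented with human TDP1 were seeded at 400 cells/well in medium containing 20 nM camptothecin, exposed to pin-transferred compounds, and grown at 37 °C for at least 48 hr. Viability was read as ATP luminescence.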
Active calls of the source: *; u = inconclusive; x = not tested or not shown; [ ] = another dose, or the depositor's remark. Unless noted, calls follow the shape of the dose curve; as a rule, active = well fitted curve in the direction sought with a large enough effect; inconclusive = small, poorly fitted or top-dose-only effect, or another doubt; inactive = no such curve, though single readings can be large; an effect the other way counts as inactive or inconclusive. % is scaled to controls: 0 for no effect and ±100 for the full control effect.

SMILES | TDP1 inh | IL1B secr inh | CtBP-E1A blk | Six1-Eya2 inh | TDP1 cell noCPT | DT40 TDP1 CPT
O=S(=O)(N1CCCCC1)N1CCN(CC(O)COc2ccc3cc(Br)ccc3c2)CC1 (configuration not stated) | 5.9% | -52.4* | 1.6 | -1.9 | 11.2µM* | 11.2µM*
CCOc1ccc(NC(=O)c2sc3nc4n(c(=O)c3c2C)CCC4)cc1 | 3.5% | -12.4 | -3.0 | -0.6 | -12.5% | u
COCC(=O)N(C)c1nnc(-c2ccccn2)s1 | -5.2% | 0.0 | -1.1 | -5.6 | -3.8% | 4.6%
Cc1ccc(NC(=O)CNCc2cccs2)c(Br)c1 | x | 2.8 | 22.0 | 1.7 | 2.0% | -18.4%
CC1(C(=O)Nc2cnc3ccccc3c2)CCN1Cc1ccccc1Cl (configuration not stated) | x | -11.9 | -7.6 | -5.6 | 14.6µM* | 16.4µM*
CNC(=S)N/N=C(\C)c1ccc(-n2ccnc2)cc1 | 7.0% | -11.3 | -5.5 | -11.6 | 4.1% | -3.3%
CCCCc1ccc(S(=O)(=O)NCCc2ccncc2)cc1 | 3.3% | 18.2 | 0.9 | 3.5 | 11.6µM* | 23.1µM*
O=[N+]([O-])c1cc([N+](=O)[O-])c(Oc2c(F)cc(F)cc2F)cc1NN1CCCCC1 | x | 30.4 | -19.1 | -17.2 | u | u
CCN(CC)S(=O)(=O)c1ccc(N2CCCC2)c(NS(=O)(=O)c2ccc([N+](=O)[O-])cc2)c1 | 8.2% | 7.9 | -3.6 | -9.0 | -28.5% | u
CCN(CC)S(=O)(=O)c1ccc(-c2nnc(SCC(=O)Nc3ccc(OC)cc3)o2)cc1 | -7.8% | -25.1 | 5.3 | -1.1 | -10.5% | -18.5%
CCOC(=O)C1=C(C)C2C3C(=O)N(c4ccc(C)cc4C)C(=O)C3C1(C)C1C(=O)N(c3ccc(C)cc3C)C(=O)C21 (configuration not stated) | 2.6% | -13.3 | -2.0 | -3.9 | -26.7% | -24.7%
Cc1onc(-c2c(Cl)cccc2Cl)c1C(=O)c1ccccc1 | -2.9% | 21.8 | 6.4 | 2.0 | 20.6µM* | 23.1µM*
CCCCCCC=O | 4.8% | x | x | x | x | x
CN(C)c1ccc(-c2nc3ccc(Cl)cn3c2Nc2ccc3c(c2)OCCO3)cc1 | 11.6% | x | x | x | 14.6µM* | u
CCOC(=O)NC1(Nc2cccc(Cl)c2)Oc2ccccc2O1 | -5.6% | 10.1 | 3.6 | -3.1 | 23.1µM* | u
COC(=O)[C@@H]1CCCN1C(=O)c1c(OC)cc(=O)n2c1CCN(Cc1ccc(C)o1)CC2 | x | x | x | x | -13.5% | 4.5%
Cc1ccc2c(C)c(C(=O)N(C)C(C)c3ccncn3)oc2c1C (configuration not stated) | 3.3% | 0.2 | -0.4 | -1.0 | -13.2% | -19.1%
c1ccc2c(C3=NNC(=NC4CCCCC4)SC3)c[nH]c2c1 | 4.6% | -96.3* | -9.9 | -16.1 | u | u
COc1ccc(Cl)cc1NC(=O)c1cc(S(=O)(=O)N2CCc3ccccc32)cn1C | 6.5% | x | x | x | -9.5% | 0.7%
O=[N+]([O-])c1ccc2c(c1)c1ccccc1n2CCO | x | x | 32.0 | 18.5 | u | 9.0%
CCCOc1ccc(C(=O)Nc2ccc3nn(-c4ccc(OC)c(Cl)c4)nc3c2)cc1 | -3.1%[12.3 µM] | x | x | x | u | -21.8%
CC1(C(=O)Nc2ccc(Cl)cc2)Cc2c(-c3cccc(C(F)(F)F)c3)ccnc2O1 (configuration not stated) | x | -3.7 | 0.1 | -7.4 | 23.1µM* | u
O=C(Nc1nc2c(s1)CCCC2)c1nn(Cc2ccccc2)c(=O)c2ccccc12 | -2.7% | 3.1 | 3.2 | -4.4 | 23.1µM* | u
CCCCN1/C(=C/c2ccc3ccccc3[n+]2CC)Sc2ccccc21 | 2.4% | -98.0* | -7.4 | -6.9 | 0.231µM* | 0.259µM*
Cn1cccc1/C=N\NC(=O)Cc1ccc(Br)c2ccccc12 | 3.7% | 14.7 | x | -6.3 | 10.3µM* | 14.6µM*
SMILES | TDP1 inh | IL1B secr inh | CtBP-E1A blk | Six1-Eya2 inh | TDP1 cell noCPT | DT40 TDP1 CPT
Cc1cccc(NCc2nc3ccccc3n2Cc2ccccc2)c1 | 5.2% | -26.0 | -5.4 | -16.1 | u | 14.6µM*
COc1ccc(CN2CCC(=O)N([C@H](CO)c3ccccc3)CC2)cc1OC | x | 10.3 | 3.3 | 0.2 | -2.7% | -11.6%
CCc1ccc(-c2cc3c(N4CCN(c5ccccc5)CC4)nccn3n2)cc1 | 7.3% | x | x | x | 20.6µM* | u
O=C(COC(=O)CCC1CCCC1)Nc1cccc(S(=O)(=O)N2CCOCC2)c1 | x | -87.4* | 0.0 | 11.7 | -27.5% | -20.4%
CCC1Oc2ccc(C)cc2N(CC(=O)N(Cc2ccc3c(c2)OCO3)CC2CCCO2)C1=O (configuration not stated) | 7.0% | u | -8.7 | -8.6 | u | u
CCOC(=O)C1(C)CCN1C(=O)COc1ccc(C(C)(C)C)cc1 (configuration not stated) | x | 33.3 | 0.9 | 1.7 | 20.6µM* | 20.6µM*
COc1cccc(NC(=O)C(C)n2c(=O)cc(C(F)(F)F)c3c(C)nn(C)c32)c1 (configuration not stated) | 4.5% | x | x | x | 18.4µM* | 16.4µM*
CS(=O)(=O)c1ccc(-c2nnn(CC(=O)N3CCCCC3)n2)cc1 | x | 38.0 | 4.0 | 0.0 | -0.6% | 1.3%
O=[N+]([O-])c1ccc(C=NNC(=S)NN=Cc2ccc([N+](=O)[O-])cc2)cc1 | x | 27.6 | -2.5 | -20.5 | -13.6% | u
C=CCn1cc(C(=O)NCc2ccco2)c(=O)c2cc(S(=O)(=O)N3CCCCCC3)ccc21 | 9.4% | u | -6.8 | -9.7 | u | 20.6µM*
Cc1nc2ccccc2c(=O)n1/N=C/c1ccc2ccccc2c1O | 9.5% | 199.5 | -7.8 | u | u | u
CC(OC(=O)COc1ccccc1Cc1ccccc1)C(=O)N(C)c1ccccc1 (configuration not stated) | x | -0.4 | -0.5 | 6.4 | u | -0.8%
Cc1ccc(S(=O)(=O)N2CCN(C(=O)CN3CCOCC3)C2c2ccccc2)cc1 (configuration not stated) | 1.0% | -1.7 | -2.7 | -0.8 | 16.4µM* | u
CCCNC(=O)C1(C)CCN(Cc2ccc(-c3ccccn3)cc2)C1 (configuration not stated) | x | -5.4 | -11.8 | 5.7 | u | u
Fc1ccc(NC(=S)SCc2ccc3c(c2)OCO3)cc1F | x | 10.8 | -0.1 | 8.8 | 18.4µM* | u
